The values below come from ChEMBL document CHEMBL1201862, “PubChem BioAssay data set” (2004).

The structures appear in SMILES notation.

This experiment has as its target T1, Thyroid hormone receptor beta (Homo sapiens) (UniProt P10828).
T1 sequence (whole entry): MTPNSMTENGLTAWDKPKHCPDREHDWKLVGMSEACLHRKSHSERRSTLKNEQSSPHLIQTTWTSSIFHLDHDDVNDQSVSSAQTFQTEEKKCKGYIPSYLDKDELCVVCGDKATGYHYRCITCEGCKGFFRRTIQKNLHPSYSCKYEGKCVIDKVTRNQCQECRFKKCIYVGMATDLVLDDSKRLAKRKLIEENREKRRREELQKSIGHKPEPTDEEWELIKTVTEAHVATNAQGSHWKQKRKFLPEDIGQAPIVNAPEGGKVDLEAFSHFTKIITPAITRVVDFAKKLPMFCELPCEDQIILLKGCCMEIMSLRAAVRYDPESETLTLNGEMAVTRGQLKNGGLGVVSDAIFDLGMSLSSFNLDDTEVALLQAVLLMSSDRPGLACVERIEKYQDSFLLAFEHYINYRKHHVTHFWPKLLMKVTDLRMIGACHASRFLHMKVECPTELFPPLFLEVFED
Nature of the experiment: qHTS Assay for Inhibitors of the Interaction of Thyroid Hormone Receptor and Steroid Receptor Coregulator 2: Probe Summary. [Related pubchem assays (depositor defined):AID1469, AID1479, AID1567, AID1568, AID1570, AID1571, AID1573, AID2444, AID2447, AID2448, AID2449, AID2455, AID2479, AID2487, AID2490, AID2552]. The experiment is classed as functional.
Consider `CC1CCN(C(=O)COC(=O)c2ccc(S(C)(=O)=O)c([N+](=O)[O-])c2)CC1`, for which the Potency was 9800 nM (active). As to `CCC(OC(=O)c1ccc(S(C)(=O)=O)c([N+](=O)[O-])c1)C(=O)NC1C2CC3CC(C2)CC1C3` (centres undefined), the Potency is 1100 nM (active).

Consider `CC(OC(=O)c1ccc(S(C)(=O)=O)c([N+](=O)[O-])c1)C(=O)NC1C2CC3CC(C2)CC1C3` (centres undefined), for which the Potency is 1400 nM (active). The figure for `CCCC1CCN(C(=O)COC(=O)c2ccc(S(C)(=O)=O)c([N+](=O)[O-])c2)CC1` is 3300 nM (active).
